Bioassay records deposited in PubChem BioAssay by Broad Institute.
ERAP1 HTS inh = human ERAP1 aminopeptidase inhibitors, primary screen, biochemical, single point, plate reader | Endoplasmic reticulum aminopeptidase 1 (Homo sapiens), Q9NZ08 | recombinant ERAP1, Leu-AMC fluorescence, 60 min | inhibition, % at 10.7 µM | hit rate 0.15% among 340,000;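 active = mean replicate inhibition of at least 30%, or all replicates individually reaching that 30% level; inactive = mean below 30% and not every replicate reaching it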;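 note: 0% = neutral control wells and 100% = L-leucinethiol positive control wells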
ERp5 block = inhibitors of ERp5-driven insulin aggregation, primary screen, biochemical, turbidity, absorbance 650 nm, single point; Protein disulfide-isomerase A6 (Homo sapiens), Q15084; 90 min; inhibition, % at 9.99 µM; hit rate 0.05% among 350,000;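 active = mean replicate inhibition above about 25%, with every replicate also reaching it, limit read from the data, passing the limit was not always enough; inconclusive = only one of those two criteria met; inactive = neither criterion met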
MLL AF4-AF9 inh = inhibitors of AF4 peptide binding to AF9, primary screen, biochemical, AlphaScreen, biotin-AF4 peptide, FLAG-AF9, single point; Protein AF-9 (Homo sapiens), P42568; hit rate 0.47% among 350,000; AID 651704, 2012; inhibition, % at 10 µM;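 active = every replicate reaching a set inhibition limit, whatever the replicate mean, cut at about 25% in these data; inconclusive = mean inhibition reaches that limit but some replicates miss it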;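 note: 0% = plate neutral control median and 100% = total signal loss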
DENV2 CPE rescue = inhibitors of DENV2 cytopathic effect, primary screen, cell-based, plate reader, single concentration. DENV2-infected cells, cytopathic effect rescue. CPE inhibition, % at 9.99 µM. hit rate 1.7% among 350,000. AID 651640, 2012; in the data active = CPE inhibition above about 20%, passing the limit was not always enough; inconclusive = no clear call, values can overlap the other calls; tested in BHK-21 cells;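 note: 0% = median of neutral control wells and 100% = median of positive control wells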
PDI inh = inhibitors of human PDI, primary screen, biochemical, turbidity, single point, plate reader. inhibition, % at 10 µM. hit rate 0.052% among 350,000. AID 588391, 2011. PDI insulin aggregation turbidity, A650, 90 min. Protein disulfide-isomerase (Homo sapiens), P07237;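 active = mean inhibition across replicates of 30% or more, whatever share of single replicates reach that level; inconclusive = mean inhibition below 30% while every single replicate reaches 30%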
Target sequence (P07237 whole entry, looked up): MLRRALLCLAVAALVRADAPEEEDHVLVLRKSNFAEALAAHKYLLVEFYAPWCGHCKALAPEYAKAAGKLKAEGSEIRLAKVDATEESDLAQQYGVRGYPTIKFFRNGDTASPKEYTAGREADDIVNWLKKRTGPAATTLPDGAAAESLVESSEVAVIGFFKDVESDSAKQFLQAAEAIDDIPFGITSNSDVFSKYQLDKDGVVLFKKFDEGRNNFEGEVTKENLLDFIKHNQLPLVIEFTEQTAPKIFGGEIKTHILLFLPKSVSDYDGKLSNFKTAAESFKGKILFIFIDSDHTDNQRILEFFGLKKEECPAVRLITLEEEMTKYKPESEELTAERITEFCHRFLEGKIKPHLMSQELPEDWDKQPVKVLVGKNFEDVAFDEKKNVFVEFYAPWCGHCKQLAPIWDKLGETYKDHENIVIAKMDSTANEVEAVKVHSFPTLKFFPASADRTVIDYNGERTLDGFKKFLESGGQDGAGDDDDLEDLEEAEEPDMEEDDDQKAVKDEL
Numbers without * were called inactive; ? = inconclusive; nt = no result given. A selection: hits, their analogues and other compounds. The true share with any hit is near 1.8%.

SMILES	ERAP1 HTS inh	ERp5 block	MLL AF4-AF9 inh	DENV2 CPE rescue	PDI inh
COc1ccc2c(c1)OC[C@H]1[C@H]2N2C(=O)c3cc(Cl)ccc3NC(=O)[C@@]2(C)[C@H]1c1ccccc1	nt	nt	nt	nt	5
COCC(=O)Nc1ccc2c(c1)[C@H]1C[C@H](CC(=O)NCc3cccnc3)O[C@@H](CO)[C@H]1O2	-1	2	-2	13	nt
COCCNC(=O)c1cc2c(c(-c3cccc(C4=CCCCC4)c3)n1)[C@H](CCO)N([S@@](=O)C(C)(C)C)C2	0	9	1	0	nt
O=C(NCC1CCCCC1)[C@@H]1[C@@H](CO)[C@@H]2Cn3c(ccc(-c4cncnc4)c3=O)[C@H]1N2	1	-1	-1	-5	nt
COc1cccc(N2CC(C(=O)Nc3ccc(F)cc3)CC2=O)c1 (configuration not stated)	-1	2	0	27*	-3
Cc1cc(O)c(C(C)C)cc1NC(=S)Nc1cc(C(C)C)c(O)cc1C	-7	0	6	74*	7
O=S(=O)(N[C@@H]1CC[C@H](CCn2cc(C3CC3)nn2)O[C@H]1CO)c1ccc(Cl)cc1	2	-2	-2	0	nt
CC(=O)N(C)C[C@H]1[C@H](c2ccc(-c3ccc(F)cc3)cc2)[C@@H](CO)N1C(C)=O	4	3	-9	33*	nt
COc1ccc(NC(=O)Nc2cccc3c2O[C@H](CN(C)S(=O)(=O)c2cn(C)cn2)[C@@H](C)CN([C@@H](C)CO)C3=O)cc1	5	-9	-1	-14	nt
CCCC#Cc1ccc([C@@H]2[C@@H](CO)N3C(=O)CN(C(=O)Nc4ccc(F)cc4)C[C@H]23)cc1	0	2	1	36*	nt
Cn1c(NC(=O)CCC2CCCCC2)cc(=O)n(C)c1=O	2	8	3	11	5
COc1ccc(S(=O)(=O)Nc2ccc3c(c2)C(=O)N([C@@H](C)CO)C[C@H](C)[C@H](CN(C)S(=O)(=O)c2ccc(Cl)cc2)OCCCC[C@H](C)O3)cc1	1	0	-2	25*	nt
COc1ccc(S(=O)(=O)N[C@H]2CC[C@H](CCNC(=O)c3ccccc3F)O[C@H]2CO)cc1	0	-4	-1	7	nt
CO[C@H]1CN(C)C(=O)c2ccc(NC(=O)NC(C)C)cc2OC[C@@H](C)NC[C@@H]1C	0	-3	-3	4	nt
O=c1c(O[C@@H]2O[C@H](CO)C(O)C2O)c(-c2ccc(O)c(O)c2)oc2cc(O)cc(O)c12 (some centres not stated)	nt	nt	nt	nt	41*
CO[C@H]1CN(C)C(=O)c2cc(NS(=O)(=O)c3ccc(C)cc3)ccc2OC[C@@H](C)N(C(=O)NC(C)C)C[C@@H]1C	1	-5	-3	8	nt
CC(C)C(=O)Nc1ccc2c(c1)C(=O)N(C)[C@H]1CC[C@H](CC(=O)NCc3ccccc3)O[C@@H]1CO2	1	-3	2	-1	nt
COc1ccccc1-c1cn(CC[C@H]2CC[C@H](NC(=O)NC(C)C)[C@H](CO)O2)nn1	2	-4	4	-6	nt
CC1CCCN(CCCOc2ccc(Br)cc2Cl)C1 (configuration not stated)	8	16	5	34*	12
CN1CCN(C(=O)CCCN2C(=O)/C(=C/c3cccc(Br)c3)SC2=S)CC1	12	-1	27*	-6	-10
O=C(C1CCCCC1)N1CC2(C1)[C@@H](c1ccccc1)[C@@H](CO)N2Cc1ccc(Cl)cc1	8	1	3	-2	nt
COc1ccc(NC(=O)N(C)C[C@H]2Oc3c(NS(=O)(=O)c4ccc(Cl)cc4)cccc3C(=O)N([C@H](C)CO)C[C@H]2C)cc1	1	6	6	49*	nt
CCn1c(C)[n+](CC)c2ccc(C(=O)N(C)c3ccccc3)cc21	71*	3	-3	1	-8
Cc1ccc(C(=O)c2oc3ccc(Cl)cc3c2NC(=O)CN2CCN(C)CC2)cc1	3	5	31*	-2	2
C[C@@H]1CN([C@@H](C)CO)C(=O)c2cc(NC(=O)Nc3cccc4ccccc34)ccc2O[C@@H](C)CCCCO[C@H]1CN(C)C(=O)C1CCCCC1	-4	-1	-1	22*	nt
SMILES	ERAP1 HTS inh	ERp5 block	MLL AF4-AF9 inh	DENV2 CPE rescue	PDI inh
Cc1nc(C(=O)NC2CCOCC2)sc1C1(C)CC(c2cccc([N+](=O)[O-])c2)=NO1 (configuration not stated)	0	1	4	44*	6
O=C(c1cc(C(=O)N2CCOCC2)c2nc3ccccc3n2c1)c1cc(Cl)cc(Cl)c1O	nt	0	27*	-5	5
O=C(N[C@@H]1CC[C@@H](CCNS(=O)(=O)c2ccc(F)cc2)O[C@H]1CO)c1cnccn1	-1	1	-2	51*	nt
COc1ccc(O)c(/C=N/NC(=O)CN2CCS(=O)(=O)CC2)c1	5	2	10	54*	-15
COc1ccc2c3c(n(C)c2c1)[C@H](CO)N(C(=O)c1ccccc1)CC31CN(Cc2ccccc2OC)C1	nt	nt	45*	-3	nt
C[C@H](CO)N1C[C@H](C)[C@@H](CN(C)Cc2ccccc2)Oc2ccc(NC(=O)C3CCCCC3)cc2CC1=O	1	8	8	38*	nt
Cc1ccc(C(=O)NC(=S)c2c(C)cc3ccccn23)cc1	2	2	21	85*	-4
COc1cccc(C(=O)Nc2cc(C)c3c(=O)oc4ccccc4c3n2)c1	-4	?	43*	-13	11
C[C@@H]1CCCCO[C@@H](CN(C)Cc2ccc(C(=O)O)cc2)[C@@H](C)CN([C@@H](C)CO)C(=O)c2cc(NC(=O)c3ccncc3)ccc2O1	1	2	-3	-10	nt
C[C@H](CO)N1C[C@H](C)[C@H](CN(C)S(=O)(=O)c2cn(C)cn2)Oc2ccc(NC(=O)Nc3ccccc3)cc2C1=O	0	-7	1	?	nt
O=C(Cc1cccnc1)N1CC2(C1)[C@H](c1ccccc1)[C@@H](CO)N2C(=O)C1CC1	3	2	-12	21*	nt
C[C@@H]1CN([C@H](C)CO)S(=O)(=O)c2ccc(C#CCN(C)C)cc2O[C@H]1CN(C)Cc1ccccc1	-3	-3	14	-7	nt
CCN1[C@H](C(=O)NCc2cccc(OC)c2)[C@@H](CO)[C@@H]2Cn3c(ccc(C4=CCCC4)c3=O)[C@@H]21	3	1	-1	2	nt
